For 32 compounds, growth results are on record in PubChem BioAssay (NCI).

The structures appear in SMILES notation. This is part of a sample that, as a whole, favours compounds with a hit. Of some 83,000 tested, about 20% had one in any assay.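 For each line, cells grew in 96-well plates with the test compound present at a single concentration for 48 hours.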 Unmarked numbers belong to inactive results. Active and inactive are the calls of the source. How the source made its calls: active means growth percent below 10; inactive means the rest.

What all share (experiment): NCI-60 one-dose screen, 48 h (100 = growth as untreated, 0 = no growth, -100 = all killed)
Common to all, as to conditions: 10 µM unless noted

In assay [1] the test system is HCT-15 colon.
Assay [2] deals with HT29 colon.
For assay [3], the system named is SNB-75 CNS.
The test system of assay [4] is SNB-19 CNS.
Assay [5] has as its system PC-3 prostate.
Assay [6] relates to UACC-62 melanoma.
The subject of assay [7] is LOX IMVI melanoma.
Assay [8] relates to SK-MEL-28 melanoma.
The subject of assay [9] is U251 CNS.
Assay [10] concerns SK-MEL-5 melanoma.

For the compound `O=[N+]([O-])c1cc2c(cc1Br)C1C(C3C2C(Cl)(Cl)C(Cl)=C(Cl)C3(Cl)Cl)C(Cl)(Cl)C(Cl)=C(Cl)C1(Cl)Cl` (stereo not drawn), the growth in [1] was 103%; in [2] it was 102%; in assay [3], 85.8%; in assay [4], 106%; in assay [5], 85.1%; in assay [6] it was 87.1%. The growth in assay [7] was 91.9%; in assay [8], 102%.

On to `CCOC(=O)c1sc(NC(=O)CN2CCC(Cc3ccccc3)CC2)nc1C`, for which the growth in assay [1] is 92.9%; in assay [2], 79.8%; in assay [3], 109%; in [4] it was 104%; in assay [5], 93.1%; in [6] it was 114%. The growth in assay [7] is 96.7%; in [8], 110%.

Regarding `c1ccc(-c2nc(N3CCOCC3)c3c4c(sc3n2)CCCCCC4)nc1`, the growth in [1] was 46.9%; in [2] it was 65.9%; in assay [3], 29.4%; in [9], 50.3%; in assay [5], 32.2%; in [6], 51.7%. The results for the growth in assay [7] and in assay [8] were 69.6% and 75.5%, respectively.

For the compound `CNc1ccc(Br)cc1-c1n[nH]c(=O)[nH]c1=O`, the growth is 102% in assay [1]; 112% in assay [2]; 77.4% in [3]; 96.2% in assay [9]; 99.5% in [5]; 105% in [6]. Moreover, in [7], the growth was 98.6%.

For `CCCOC(=O)c1ccc2c(c1)[N+](=O)C(C(=O)c1ccccc1)=C(C(F)(F)F)[N+]2=O`, the growth in assay [1] was -65.7% (active); in assay [2], -92.1% (active); in [3], -98.5% (active); in [4], -88.9% (active); in assay [5], -91.5% (active); in assay [6], -92.4% (active). Besides, the growth in assay [7] is -74.7% (active); in [8], -96.8% (active).

As for `COc1ccc(-n2c(SCc3cc(OC)c(OC)c(OC)c3)nc3ccc(C)cc3c2=O)c(OC)c1`, the growth in assay [1] is 23.7%; in assay [2], 11.3%; in [3], 29.6%; in assay [9] it was 24.9%; in [5], 8.75% (active); in assay [10], 17.6%. In addition, the values for the growth in assay [6], in assay [7] and in [8] were 24.3%, 31.6% and 40.8%, respectively.

Turning to `O=c1[nH]c(-c2ccncc2)nc2sc3c(c12)CCCCCC3`, the growth in assay [1] was 76.1%; in assay [2], 99%; in assay [3], 33.8%; in assay [9], 71.7%; in [5] it was 90.1%; in [6], 88%. Also, the growth is 83.2% in assay [7] and 101% in assay [8].

In the case of `O=C1C(Br)=C(c2ccccc2)C(=O)C(Br)=C1c1ccccc1`, the growth was 85.7% in assay [1]; 110% in [2]; 78% in [3]; 93.6% in [4]; 91.5% in [5]; 98.5% in assay [10]. Further, the growth in [6] was 83.1%; in assay [7] it was 97.5%; in [8] it was 107%.

As to `FC(F)(F)c1cc(CNc2ncc(Br)c(Cl)n2)cc(C(F)(F)F)c1`, the growth in assay [1] was 97.7%; in assay [2], 106%; in assay [3], 95.4%; in assay [4], 112%; in assay [5] it was 92.2%; in [6], 103%. Further, the results for the growth in assay [7] and in assay [8] were 90.5% and 102%, respectively.

Take `COC(=O)C1C2CC3c4[nH]c5cc(OC)ccc5c4CCN3CC2CC(OC2CCCCO2)C1OC` (stereo not drawn): the growth in [1] is 99.8%; in assay [2], 94.4%; in assay [3], 84.4%; in assay [9], 97%; in assay [5], 87.1%; in [6], 99.3%. Also, the results for the growth in [7] and in assay [8] were 95.4% and 101%, respectively.

For the compound `COc1ccc(-n2ncc3c2ccc2cc(S(=O)(=O)c4ccccc4)c(=O)n(C)c23)cc1`, the growth is 92% in [1]; 81.2% in assay [2]; 49.6% in assay [3]; 92.7% in assay [4]; 86.7% in assay [5]; 87.8% in [6]. For the same compound, the growth in [7] is 86%; in [8], 91.2%.

Take `NC(=O)c1nc2c([nH]c1=O)CCCC2`: the growth in assay [1] is 102%; in [2], 101%; in assay [3], 89.6%; in assay [9] it was 106%; in assay [5], 101%; in assay [6], 106%. Besides, the growth is 99.1% in assay [7] and 103% in assay [8].

Consider `ONc1nc(NO)c2[nH]cnc2n1`, for which the growth in assay [1] is 89.9%; in [2] it was 109%; in assay [3], 88.6%; in assay [4], 112%; in assay [5] it was 69.2%; in [10] it was 102%. For the same compound, the growth in assay [7] was 26%; in assay [8], 91%.

`Cn1c2c(cc(S(=O)(=O)c3ccccc3)c1=O)CCc1c-2cnn1-c1ccccc1Cl`: the growth in assay [1] was 95.9%; in assay [2] it was 104%; in assay [3], 92.5%; in assay [4] it was 96.2%; in [5] it was 93.5%; in assay [10], 105%. For the same compound, the growth in assay [6] is 93.4%; in assay [7], 107%; in assay [8], 104%.

Take `C=CC[P+](c1ccccc1)(c1ccccc1)c1ccccc1`: the growth in assay [1] was 98.1%; in assay [2], 40%; in assay [3] it was 63.3%; in assay [4], 61.6%; in assay [5], 34.7%; in assay [6], 42%. In addition, the figures for the growth in [7] and in assay [8] were 66.4% and 71.8%, respectively.

With `CC(C)(C)[Si](C)(C)OC1[C@@H](COC(N)=O)O[C@@H](n2cnc3c(N)ncnc32)[C@H]1O[Si](C)(C)C(C)(C)C` (stereo partly drawn), the growth in [1] was 88%; in assay [2], 93.6%; in assay [3], 99.4%; in assay [9], 82.7%; in assay [5] it was 18.4%; in assay [10], 96.9%. In addition, the growth is 85.5% in assay [6], 98.2% in [7] and 98.3% in assay [8].

As for `O=c1nc(NO)[nH]c(=O)n1Cc1ccc(F)cc1`, the growth in assay [1] was 107%; in assay [2], 105%; in assay [3] it was 86.1%; in assay [9] it was 98.6%; in assay [5], 94.1%; in [6], 108%. Moreover, the growth was 101% in [7] and 102% in assay [8].

`COc1cc2nc(SCc3cc(OC)c(OC)c(OC)c3)n(-c3ccccc3OC)c(=O)c2cc1OC`: the growth in assay [1] is 75.4%; in assay [2] it was 66.6%; in [3] it was 62.8%; in [9], 86.8%; in [5], 61.1%; in [6], 72.5%. Besides, the growth in [7] was 77.3%.

Consider `COc1ccccc1-n1c(SCc2cc(OC)c(OC)c(OC)c2)nc2ccc(Cl)cc2c1=O`, for which the growth in assay [1] was 27.8%; in assay [2], 7.69% (active); in assay [3], -4.26% (active); in [9], 25.6%; in [5], 19.6%; in assay [10] it was 27.7%. Besides, the growth was 34.3% in assay [6], 33.2% in assay [7] and 49.4% in [8].

In the case of `CN1CCc2c(c3ccccc3c3ccccc23)C1`, the growth was 31.3% in assay [1]; 37.7% in assay [2]; 66.1% in assay [3]; 66.2% in [4]; 64% in assay [5]; 61.3% in [6].

For `Clc1nc(-c2ccccn2)nc2sc3c(c12)CCCCCC3`, the growth in assay [1] was 84.2%; in assay [2], 99.3%; in assay [3], 85%; in assay [9], 97.2%; in [5], 92.2%; in [6] it was 96%. Further, the growth was 67.8% in [7] and 89.3% in assay [8].

On to `O=c1[nH]c(=S)[nH]c(=O)n1Cc1cccc2ccccc12`, for which the growth is 98.3% in assay [1]; 110% in assay [2]; 81.8% in assay [3]; 93.1% in assay [9]; 92.8% in [5]; 89.7% in assay [6]. In addition, in [7], the growth was 94.3%.

As for `CCOC(=O)C1=C(C)N2C(=NC3=C(CCCC/C3=C\c3cc(OC)c(OC)c(OC)c3)C2c2cc(OC)c(OC)c(OC)c2)S1` (stereo not drawn), the growth was 44.8% in assay [1]; 66.8% in assay [2]; 89.4% in assay [3]; 67.7% in assay [9]; 49.8% in assay [5]; 39.9% in [6]. In addition, the growth is 74.1% in assay [7] and 82.9% in [8].

Consider `COc1ccc(OC)c2ncccc12`, for which the growth is 96.3% in assay [1]; 97.4% in assay [2]; 88.6% in [3]; 110% in assay [4]; 92% in [5]; 114% in assay [6]. Besides, the growth is 95.6% in assay [7] and 117% in [8].

With `CC(C)(C)[Si](C)(C)OC1[C@@H](O[Si](C)(C)C(C)(C)C)[C@@H](CNC(=O)NC(=O)C(F)(F)F)O[C@H]1n1cnc2c(NC(=O)Nc3ccccc3)ncnc21` (stereo partly drawn), the growth in assay [1] was 69.7%; in assay [2], 21.3%; in assay [3], 72.8%; in [9] it was 78.6%; in assay [5], -35.5% (active); in assay [6], 84.3%. For the same compound, the growth in [7] is 56.2%; in assay [8], 97.9%.

Consider `Nc1ccccc1-c1n[nH]c(=O)[nH]c1=O`, for which the growth in [1] is 104%; in assay [2], 106%; in assay [3], 89.5%; in assay [9], 94.2%; in [5], 96.9%; in [6], 89%. Moreover, the results for the growth in assay [7] and in assay [8] were 97.8% and 103%, respectively.

Take `Cc1cc(Cl)c2c(Cl)ccc(Cl)c2n1`: the growth in assay [1] is 95.4%; in assay [2], 102%; in [3], 95.5%; in [4], 107%; in assay [5], 96.3%; in [10], 102%. Also, the growth was 105% in [6], 103% in assay [7] and 113% in [8].

As to `Cc1ccc(N=c2nc3sc4c(C)ccc(C)c4n3c(N)c2C#N)cc1`, the growth in [1] was 104%; in [2] it was 104%; in [3], 92.1%; in [9], 96.1%; in assay [5] it was 88%; in assay [6] it was 77.9%. Further, the values for the growth in [7] and in [8] were 99.4% and 105%, respectively.

In the case of `Cc1ccc(-c2nnc(COc3ccc(-c4nnc(N)s4)cc3)o2)cc1`, the growth in [1] was 81.3%; in assay [2] it was 81.5%; in assay [3], 94.2%; in assay [4] it was 86%; in assay [5] it was 83.9%; in assay [6], 83.2%. The growth was 26% in assay [7] and 98.3% in assay [8].

On to `O=c1[nH]c(-c2ccccn2)nc2sc3c(c12)CCCCCC3`, for which the growth in assay [1] is 27.9%; in assay [2], 49%; in [3], 64.8%; in assay [9], 22.5%; in [5], 41.1%; in assay [6], 45.6%. Besides, the growth in [7] was 29.7%; in assay [8] it was 40.1%.

Regarding `Nc1c(Br)cc(Br)cc1-c1n[nH]c(=O)[nH]c1=O`, the growth in [1] was 98.1%; in [2] it was 99.7%; in assay [3], 85.5%; in assay [9], 100%; in assay [5] it was 99%; in [6], 106%. The growth in assay [7] was 96.1%; in assay [8], 110%.

`CCN(C(=O)c1ccc2c3c(cccc13)C=C2)c1ccccc1`: the growth was 88.7% in assay [1]; 88.8% in assay [2]; 88.9% in [3]; 93.7% in [4]; 83.7% in assay [5]; 93.9% in [10]. For the same compound, the growth in [6] was 80.3%; in assay [7], 108%; in [8], 108%.
